The supplement of paper PMC10515830
Counter-ions that a name gives are not always drawn.

Columns and labels:
Details in all cases: 10 µM; exposure time 6 h
[1] = test system: Danio rerio larvae (5 dpf); test: difference in excitability vs DMSO (percentage points); higher = more excitable than DMSO
How it was run: (§1)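 Wild-type 5 dpf zebrafish larvae in 96-well plates were given 100 µL egg water containing library compound at 10 µM final for 6 h. After 3 h of exposure, plates at 28.5 ℃ were photographed every 6 s during a 3-h programme of moving lines and 100 ms, 400Hz tones. Z-LaP Tracker (a DeepLabCut model) quantified each behaviour, averaged over 48 larvae per compound. Values are the compound mean minus the DMSO-vehicle control, in percentage points.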

[2] = test system: Danio rerio larvae (5 dpf); test: difference in startle response vs DMSO (percentage points); higher = stronger startle than DMSO
How it was run: as §1

[3] = test system: Danio rerio larvae (5 dpf); test: difference in activity during first hour vs DMSO (percentage points); higher = more activity than DMSO
How it was run: as §1

[4] = test system: Danio rerio larvae (5 dpf); test: difference in habituation to acoustic stimuli vs DMSO (percentage points); higher = more habituation than DMSO
How it was run: as §1

[5] = test system: Danio rerio larvae (5 dpf); test: difference in combined optomotor response to red, green and blue moving lines vs DMSO (percentage points); higher = stronger optomotor response than DMSO
How it was run: as §1

Compound	difference in excitability [1]	difference in startle response [2]	difference in activity during first hour [3]	difference in habituation to acoustic stimuli [4]	difference [5]
CC1(C)CCC(CN2CCN(c3ccc(C(=O)NS(=O)(=O)c4ccc(NCC5CCOCC5)c([N+](=O)[O-])c4)c(Oc4cnc5[nH]ccc5c4)c3)CC2)=C(c2ccc(Cl)cc2)C1	0.697	-11.3	10.4	2.22	3.34
N#Cc1ccc2[nH]cc(CCCCN3CCN(c4ccc5oc(C(N)=O)cc5c4)CC3)c2c1 [Vilazodone (hydrochloride)]	12.6	-3.13	-16.6	-3.2	-4.96
CC(C)(C)NCC(O)c1ccc(O)c(CO)c1 (stereo not given) [Salbutamol (hydrochloride)]	7.67	-7.77	15.5	-0.991	4.05
CC(C)C(=O)OCC(=O)[C@@]12O[C@H](C3CCCCC3)O[C@@H]1C[C@H]1[C@@H]3CCC4=CC(=O)C=C[C@]4(C)[C@H]3[C@@H](O)C[C@@]12C [Ciclesonide]	9.7	-3.59	-7.9	-5.49	9.17
COc1cc2nccc(Oc3ccc(NC(=O)NC4CC4)c(Cl)c3)c2cc1C(N)=O [Lenvatinib]	13.6	6.75	-8.05	1.57	10.3
CC(C)NCC(O)c1cc(O)cc(O)c1 (stereo not given) [Metaproterenol (hemisulfate)]	3.08	0.666	26.4	-8.48	1.44
CC[C@H]1OC(=O)[C@H](C)[C@@H](O[C@H]2C[C@@](C)(OC)[C@@H](O)[C@H](C)O2)[C@H](C)[C@@H](O[C@@H]2O[C@H](C)C[C@H](N(C)C)[C@H]2O)[C@](C)(OC)C[C@@H](C)C(=O)[C@H](C)[C@@H](O)[C@]1(C)O [Clarithromycin]	7.19	1.97	11.7	-1.55	6.95
CNC(=O)c1ccc(N2C(=S)N(c3ccc(C#N)c(C(F)(F)F)c3)C(=O)C2(C)C)cc1F	13.3	4.28	-11	-1.47	-0.198
Cc1ncc([N+](=O)[O-])n1CCO [Metronidazole]	5.42	1.25	-3.64	-2.4	7.32
CCN(CC)C(=O)[C@@]1(c2ccccc2)C[C@H]1CN [Levomilnacipran (hydrochloride)]	9.82	0.949	-23	-1.84	-14.2
CCCc1cc(=O)[nH]c(=S)[nH]1 [Propylthiouracil]	7.08	1.86	3.37	-0.81	1.84
S=P(N1CC1)(N1CC1)N1CC1	0.228	0.991	4.02	0.555	1.07
OC(Cn1cncn1)(Cn1cncn1)c1ccc(F)cc1F [Fluconazole]	-1.01	-5.1	-3.04	-5.58	3.09
CN(C)CCC(c1ccc(Br)cc1)c1ccccn1 (stereo not given) [Brompheniramine (maleate)]	4.19	-2.92	-11.7	-3.69	7.28
OCCOCCN1CCN(C2=Nc3ccccc3Sc3ccccc32)CC1 [Quetiapine (hemifumarate)]	-1.54	-3.79	16.8	-4.99	10.6
FC(F)OC(Cl)C(F)(F)F (stereo not given) [Isoflurane]	11.1	8.95	-15.9	-1.84	-13
CC(=O)O[C@]1(C(C)=O)CC[C@H]2[C@@H]3C[C@H](C)C4=CC(=O)CC[C@]4(C)[C@H]3CC[C@@]21C [Medroxyprogesterone 17-acetate]	9.28	-1.88	-1.67	-11.4	-9.37
O=C(NC1CCN(CCCCC2(C(=O)NCC(F)(F)F)c3ccccc3-c3ccccc32)CC1)c1ccccc1-c1ccc(C(F)(F)F)cc1 [Lomitapide]	17	-3.26	-7.94	-2.68	-5.57
Nc1ccn(C[C@@H](CO)OCP(=O)(O)O)c(=O)n1 [Cidofovir]	-2.11	-1.31	-7.68	-3.35	-5.67
CC(C)(CO)c1cc2cc(NC(=O)C3(c4ccc5c(c4)OC(F)(F)O5)CC3)c(F)cc2n1C[C@@H](O)CO	16.7	3.44	15.2	6.02	6.53
CN(CCOc1ccc(NS(C)(=O)=O)cc1)CCc1ccc(NS(C)(=O)=O)cc1 [Dofetilide]	-1.01	-4.06	7.17	7	7.94
CN(C)C(=N)NC(=N)N [Metformin (hydrochloride)]	-3.21	1.77	-3.05	-5.21	-1.97
CN1C(C(=O)Nc2ccccn2)=C(O)c2ccccc2S1(=O)=O [Piroxicam]	12.1	0.219	4.07	-1.73	-0.889
CCOC(=O)[C@H](CCc1ccccc1)N[C@@H](C)C(=O)N1[C@H](C(=O)O)C[C@H]2CCCC[C@@H]21 [Trandolapril]	-2.52	-0.34	2.67	-0.88	6.04
Cc1c(OCC(F)(F)F)ccnc1C[S@@+]([O-])c1nc2ccccc2[nH]1 [(R)-Lansoprazole]	7.16	4.39	7.03	-1.38	1.12
O=C1CCc2cc(OCCCCc3nnnn3C3CCCCC3)ccc2N1 [Cilostazol]	12.6	2.9	11.7	-4.79	0.57
